In the library only some 3.4% were active in any assay of this set; here they are far more common.
EBV LMP1 NFkB – inhibitors of Epstein-Barr LMP1-induced NF-kappaB reporter; LMP1-induced NF-kappaB luciferase reporter cells, luminescence; inhibition, % at 12.5 µM; 0.69% of 350,000 active; in the data active = inhibition above about 41%; inconclusive = no clear call, values can overlap the other calls;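 also: 0% = neutral control wells and 100% = reference inhibitor control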
MITF TRPM1 inh – inhibitors of MITF-driven TRPM1 promoter in melanoma cells; SK-MEL-5 TRPM1 promoter luciferase, 24 h; inhibition, % at 12.5 µM; 0.83% of 330,000 active; AID 488899;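 active = mean inhibition across replicates of 60% or more, whatever share of single replicates reaches that level; inconclusive = some that reach 60%, reason not given; inactive = mean inhibition across replicates below 60%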
HIF-2a inh – HIF-2a inhibition; 786-0 RCC cells HIF-2a reporter, luciferase luminescence, overnight; inhibition, % at 18.8 µM; 0.72% of 360,000 active;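 active = inhibition of the luminescence signal of 40% or more relative to plate controls, in a single-dose primary screen at 18.75 µM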
Shn3 inh set2 – inhibitors of Schnurri-3 3'UTR reporter in osteoblasts | Clone20 osteoblast Shn3 3'UTR firefly luciferase, 24 h | inhibition, % at 12.5 µM | 0.52% of 360,000 active;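 active = mean inhibition of at least 75% with every replicate also reaching 75%; inconclusive = mean inhibition at least 75% but some replicate below; inactive = mean inhibition below 75%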;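 also: 0% = median of neutral control wells and 100% = pilot-screen positive control compound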
TROY NFkB inh – TROY signaling inhibition; inhibition, % at 10 µM; Q293 LMP1-TROYcd NF-kB luciferase reporter, 4 h; AID 1347056; 0.98% of 360,000 active;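 active = compounds whose plate-normalised and pattern-corrected inhibition of the luciferase reporter signal at the single screening dose is 50% or more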
TWEAK-Fn14 inh – inhibitors of TWEAK-Fn14 interaction signaling. TWEAK-stimulated Fn14 reporter cells, luciferase luminescence, 8 h. inhibition, % at 10 µM. 2% of 360,000 active. AID 1159606; in the data active = inhibition above about 50%
Starred values were filed as active, the others as inactive; u = inconclusive; x = not tested or not shown.

SMILES | EBV LMP1 NFkB | MITF TRPM1 inh | HIF-2a inh | Shn3 inh set2 | TROY NFkB inh | TWEAK-Fn14 inh
COc1ccccc1NC(=O)NC1CC(=O)N(c2ccc3c(c2)OCCO3)C1 (centres undefined) | -3.3 | 4.4 | 8.9 | -10.9 | -8.2 | 12.7
O=C(NCc1ccc2c(c1)OCO2)OCc1ccccc1 | x | x | -144.6 | x | x | x
NC(=O)c1ccc(-c2noc(-c3cccc(Cl)c3)n2)cc1 | 1.5 | -126.0 | -187.2 | -63.4 | -64.2 | -21.6
CC(C)(C)OC(=O)N(Cc1ccccc1)Cc1ccc(OCc2cccc(NC(=O)C3CC3)c2)cc1 | 10.2 | 21.1 | -1.2 | 66.8 | 17.1 | 57.5*
O=C(c1cc(-c2ccccc2Cl)on1)N1CCCC1 | 22.6 | 6.3 | -46.3 | -14.9 | 36.2 | 70.2*
COc1ccc(CC(N)c2csc(NC(=O)c3cc(C(C)(C)C)nn3Cc3ccccc3)n2)cc1 (centres undefined) | x | x | 21.7 | 93.9* | 15.9 | 23.9
Cc1cc(=O)n2c3ccccc3n(CC(O)CN3CCN(Cc4ccccc4)CC3)c2c1C#N (centres undefined) | 4.7 | -9.4 | 8.4 | 3.2 | -1.2 | 11.3
COc1ccc(-c2noc(N3CCC(C(=O)Nc4cccc(OC)c4)CC3)n2)cc1 | 1.0 | -5.3 | -76.3 | 16.0 | 2.1 | 12.6
CCc1nnc(NC(=O)CN2CCN(Cc3cccc(Cl)c3)CC2)s1 | -5.4 | 2.7 | 18.3 | 3.0 | 0.8 | 0.2
CCC(c1nnnn1-c1ccc2c(c1)OCCO2)N1CCN(C/C=C/c2ccccc2)CC1 (centres undefined) | x | x | -14.1 | 15.2 | 26.7 | 58.4*
COc1ccc(C(CNC(=O)C(C)c2ccc3cc(OC)ccc3c2)N(C)C)cc1 (centres undefined) | 1.0 | -14.6 | -23.3 | 1.0 | 7.8 | 63.1*
CCCc1sc(N/N=C/c2ccccn2)nc1-c1ccc(Br)cc1 | 59.0* | 58.1 | -175.5 | 83.9 | -18.6 | 12.8
Cc1c(O[C@@H]2O[C@H](CO)[C@@H](O)[C@H](O)[C@H]2O)c(CO)c(O[C@@H]2O[C@H](CO)[C@@H](O)[C@H](O)[C@H]2O)c2c1O[C@@H](c1ccccc1)C[C@@H]2O | -8.0 | -1.2 | -4.7 | -19.2 | 8.0 | -12.4
CC(OC(=O)/C=C/c1ccc2ccccc2n1)C(=O)Nc1ccc(S(N)(=O)=O)cc1 (centres undefined) | -25.4 | 50.4 | 30.9 | -37.2 | 16.6 | 58.1*
CCCCNS(=O)(=O)c1ccc(S(=O)(=O)NCc2ccncc2)cc1 | 4.8 | 22.7 | -8.7 | 85.9* | 4.6 | 12.8
CC(=O)N1N=C(c2ccc(Cl)cc2)CC1c1ccc([N+](=O)[O-])cc1 (centres undefined) | -16.9 | 2.8 | -21.6 | -1.8 | -15.0 | 79.8*
COc1cccc(C(=O)NCCSc2c(C)[nH]c3ccccc23)c1OC | 2.8 | 2.5 | 10.4 | 18.0 | 35.1 | 3.5
COc1cc(N)c(Cl)cc1C(=O)NC1CCN(Cc2ccccc2)CC1 | 92.4* | 5.7 | 3.4 | -20.1 | -0.8 | -14.9
O=S(=O)(c1ccc(F)c(F)c1F)N1CCN(c2ncnc3sccc23)CC1 | 3.1 | 22.2 | 24.9 | u | 27.8 | 40.4
CC1CCCC(C)N1CCCNC(=O)c1cc2c(s1)-c1ccccc1OC2 (centres undefined) | -28.7 | 61.4* | -7.8 | -1.3 | -21.2 | -24.4
Nc1ccc(C(=O)N2CCN(S(=O)(=O)c3ccc4c(c3)OCCO4)CC2)cc1[N+](=O)[O-] | 1.1 | 6.9 | 16.0 | 4.5 | -13.1 | 4.4
CCc1cccc(CC)c1NC(=O)C1CC(=O)N(c2ccc3c(c2)OCCO3)C1 (centres undefined) | 2.6 | 4.4 | 18.2 | 20.3 | 21.8 | 68.9*
Cc1ccc(Sc2c(O)c3ccccc3n(C)c2=O)cc1 | 8.7 | -9.0 | 11.1 | -3.9 | 25.3 | -1.0
O=C(Nc1ccccc1Cl)c1cc(C2CCCN(S(=O)(=O)c3cccs3)C2)on1 (centres undefined) | x | x | -5.1 | -11.5 | 9.5 | -8.3
COc1cccc(CNc2ccc3c(c2)CCC3)c1 | -6.4 | -17.5 | -109.8 | -37.4 | 43.9 | 51.4*
SMILES | EBV LMP1 NFkB | MITF TRPM1 inh | HIF-2a inh | Shn3 inh set2 | TROY NFkB inh | TWEAK-Fn14 inh
CCCCC(=O)N(C)c1c(C)nc2ccc(C(=O)N(C)Cc3ccco3)cn12 | x | x | 7.2 | -2.8 | 12.9 | -2.7
C[C@@H](O)CNC(=O)c1[nH]cnc1C(=O)N[C@H](C)c1ccccc1 | -1.2 | x | 2.3 | 11.6 | -6.2 | 9.4
Cc1ccc(NC(=O)/C(C#N)=C/c2cn(CC(=O)NCc3ccco3)c3ccccc23)cc1C | -23.1 | 12.5 | 7.6 | 9.2 | 7.2 | -60.3
O=C(Nc1nc(-c2ccco2)c(-c2ccco2)s1)C1CC(=O)N(c2ccc3c(c2)OCCO3)C1 (centres undefined) | 11.0 | 13.3 | 16.1 | 11.8 | 29.4 | 80.5*
O=C(Nc1ccccc1)Nc1nc(-c2ccccc2)cs1 | 13.5 | -16.4 | -87.8 | -31.8 | 21.3 | 28.8
CC(=O)c1ccc(OCC(=O)Nc2ccccc2C(=O)NC2CC2)cc1 | 3.4 | 3.8 | 0.0 | -0.8 | 0.8 | -4.8
CCN(CC)C1Oc2cc3c(cc2C(c2cc(OC)c(O)c(OC)c2)C1C)OCO3 (centres undefined) | -1.9 | 1.5 | 11.8 | -37.2 | 10.6 | 5.5
COCCSc1nnc(NC(=O)COc2ccc3c(c2)OCO3)s1 | -1.1 | -7.9 | -19.6 | 6.3 | -4.9 | -21.5
Cc1onc(-c2c(F)cccc2Cl)c1C(=O)OCC(=O)c1c[nH]c2ccccc12 | 0.9 | 19.0 | 17.2 | 17.5 | 28.3 | 58.2*
CCOC(=O)C(NCc1ccco1)(NC(=O)c1ccccc1)C(F)(F)F (centres undefined) | 2.7 | 4.6 | 21.9 | 4.1 | 13.8 | 87.3*
Cc1cccc(-n2c(SCC(N)=O)nc3c(c2=O)C2(CCCC2)Cc2ccccc2-3)c1 | 3.7 | -0.9 | 24.6 | -0.8 | 50.5* | 33.4
COc1ccc(CN2CCN(Cc3ccc4ccccc4c3)CC2)cc1OC | 11.3 | 3.2 | 9.4 | 70.1 | 18.0 | -4.2
Cn1cc(/C=C/C(=O)c2ccccc2)c2ccccc21 | -11.9 | -7.2 | -109.3 | -102.7 | 21.0 | 71.0*
CCCNS(=O)(=O)c1ccc(CCC(=O)Nc2cc(Cl)ccc2Oc2ccccc2)cc1 | 5.5 | 8.6 | 18.9 | 42.7 | 24.8 | 66.1*
CC1(C)CC(=O)c2c(-c3cccs3)n[nH]c2C1 | 17.6 | -11.0 | 0.7 | 11.4 | 33.6 | 54.9*
O=C(CN1c2ccccc2Sc2ccccc21)NNC(=O)Nc1cccc(Cl)c1 | 2.4 | 2.4 | 37.4 | 27.2 | 52.6* | 39.8
C=CCNc1ncnc2ccccc12 | 3.9 | 15.4 | -10.9 | 7.0 | 50.0* | 41.1
Nc1ncnc2c1ncn2[C@@H]1O[C@H](C(=O)NS(=O)(=O)c2cccs2)[C@@H](O)[C@H]1O | x | x | 19.0 | 10.9 | 10.4 | -13.9
COc1ccc(C(=O)Nc2cc(C(C)=O)c(/C=C/N(C)C)oc2=O)cc1 | -2.0 | -11.2 | -25.5 | -39.7 | 47.7 | -13.4
CCCCN(C)C(=O)CCC(=O)NNc1nc2ccccc2c2nc(C)nn12 | 4.0 | 1.2 | 7.1 | 9.7 | -6.2 | 76.1*
NC(=O)N/N=C/c1ccc(N2CCOCC2)s1 | 48.4* | 12.0 | -0.4 | 2.3 | 18.4 | -4.4
N#CC(=C=[N-])c1nc2ccccc2nc1-[n+]1cccc(NC(=O)c2ccccc2)c1 | 1.4 | 18.8 | 3.5 | -46.6 | -12.6 | 75.1*

Screening data deposited in PubChem BioAssay by several laboratories.
